Source: article PMC13494018
Unmarked numbers belong to inactive results. How the calls were made is not given here.

B1: design_604_3e0b3014-b333-46f1-8adc-d7f0bf8048fa_1128_dldesign_0_cycle1_af2pred (protein)
chain: MAEKEAQLKKIEEEKKKVSEKFFEAFELASSKELASEISKKSKEANELFKKGREDPSIADKTMEEAKKIAEEALEKAKKEKEA
B2: design_604_3e0b3014-b333-46f1-8adc-d7f0bf8048fa_1117_dldesign_0_cycle1_af2pred (protein)
chain: MEGIETSDLLSKAIKTGKEAYKELKEVGTEEEAEKFKEEMVKKLFEAADADIEESKKLLKELLKEAEEKLEEAKKRKA
B3: design_604_3e0b3014-b333-46f1-8adc-d7f0bf8048fa_762_dldesign_0_cycle1_af2pred (protein)
chain: SKKVYELYAEAKLEQIKRAKELAPKGDPKLAAERAEKLAKEAKEAAKKAGEEGEKIAKEAEKEAEALKKEV
B4: design_604_3e0b3014-b333-46f1-8adc-d7f0bf8048fa_148_dldesign_0_cycle1_af2pred (protein)
chain: MKEASEEMAKAYEALAELRLLAKKIPEFKEDAEKAEKKLKEAVKADPETALKLAKETKEEVEKAIEKAKKKL
B5: design_604_3e0b3014-b333-46f1-8adc-d7f0bf8048fa_1186_dldesign_0_cycle1_af2pred (protein)
chain: SMSKELAEKIRKAIREIREAAERAIAEARRLVEEGRVEEGLAVLEEAEKEFRELAKKWEGYAASGVAENGAAALRAVREEIE
B6: design_603_0b98da89-d791-4423-9b2d-fd1b7292da18_2319_dldesign_0_cycle1_af2pred (protein)
chain: AETWLDALDDAAKDHPSFAYAFATSIAKRAEEKIKELTEKAKENASNPELKKKLLEKAEEYKKVLEKAKEVAEKALKEYLA
B7: design_604_3e0b3014-b333-46f1-8adc-d7f0bf8048fa_188_dldesign_0_cycle1_af2pred (protein)
chain: GALEEIKKLGKKAKEAAKNGDSSEAIREFAKLAKAAGKALTPEFAKKASEKLYEVVDTLAKDEEEGKKLLEKKVEEIVKEAKKYLE
B8: design_604_3e0b3014-b333-46f1-8adc-d7f0bf8048fa_498_dldesign_0_cycle1_af2pred (protein)
chain: MLEFLEKVEEKADKKIEEALAKEDPVKALEEEKKKMEAELKAKSEAAKGDPGLHKLYLTAARLAKNQFDVEIKKAKEELE
B9: design_604_3e0b3014-b333-46f1-8adc-d7f0bf8048fa_1074_dldesign_0_cycle1_af2pred (protein)
chain: DPAEERVEKARKEMEKAVEKYAEKGKKENLNLAYAEAIREISRIAKELVKEIGEEVRERALKIKEEQLKKLEKLEKEA
B10: design_603_0b98da89-d791-4423-9b2d-fd1b7292da18_2382_dldesign_0_cycle1_af2pred (protein)
chain: ALAAAKEKAKAIEEKLSQAIFDGADKGPEVVFKAAEEAEKEVEEMKKADPKAKEEVKRAKEAVKKAKAVGKSMKEAEENAKKGA
B11: design_604_3e0b3014-b333-46f1-8adc-d7f0bf8048fa_739_dldesign_0_cycle1_af2pred (protein)
chain: KEEILKEAKKLKEEAVKKAKEGNAEEGRKARKEFLEEMKKMAEKGDKKEISKITHEALEKIAEAIQEAKEKARKEEEEKK
B12: design_604_3e0b3014-b333-46f1-8adc-d7f0bf8048fa_503_dldesign_0_cycle1_af2pred (protein)
chain: SAALVDARVAAADALYDAAIAAGYESLAGKIATAFIRGAATGVEAALERASAVAPEELKPVVAAEAAKVAAVA
B13: design_604_3e0b3014-b333-46f1-8adc-d7f0bf8048fa_1084_dldesign_0_cycle1_af2pred (protein)
chain: SPAAAAAAVQYAAFDAIAAATDAATVKAIADAAVAALAAAAAADPAHAEQYAKAAAAIKSFADAAIKALK
B14: design_604_3e0b3014-b333-46f1-8adc-d7f0bf8048fa_844_dldesign_0_cycle1_af2pred (protein)
chain: EEEKLKEAEKHLEKMIEILKEAAKKGYAKEEVELVKGDEETRKKGVYNAMGNVITGEGKEGVETARKISRYAKKSEELRKA
B15: design_604_3e0b3014-b333-46f1-8adc-d7f0bf8048fa_423_dldesign_0_cycle1_af2pred (protein)
chain: AKEKALKEALKEFDKAQEYGFDYVAEAKKNPEVYEEAYEERKKAIKEAKELYKEATTEEKAKELLELAKKEAEKFKEKAKEL
B16: design_604_3e0b3014-b333-46f1-8adc-d7f0bf8048fa_253_dldesign_0_cycle1_af2pred (protein)
chain: SETTEKLKKELEAAKKEGKEALAKAEAAGDAEAAKKAGSDAAGKLYEIAAEADSAGDKETAKEARKAAKEIREAAKKAIAAAKAKAAA
B17: design_604_3e0b3014-b333-46f1-8adc-d7f0bf8048fa_672_dldesign_0_cycle1_af2pred (protein)
chain: ALEKATEAAKKAGEAVAKALGEEGKPVAEEAIEKIADPSTWKDGFSLFLRYAYYAGEEVYKKVDELLDEVLELLS
B18: design_604_3e0b3014-b333-46f1-8adc-d7f0bf8048fa_962_dldesign_0_cycle1_af2pred (protein)
chain: HHKKEKAKKVAELLEKARELAEKEGPEAAKPLIVEARSLAFEVDSELGRKIAKAGLLILKDLEKGLKILKEVQEEFKKIA
B19: design_604_3e0b3014-b333-46f1-8adc-d7f0bf8048fa_1191_dldesign_0_cycle1_af2pred (protein)
chain: EEKKKEIEELKKKVSKAQLELTDLAAKQDISKKDLEEKVQEAIRKAAKLGKIADEAVAKGEEYYPEAKKALEEALKVLEEAKKAVEEA
B20: design_604_3e0b3014-b333-46f1-8adc-d7f0bf8048fa_171_dldesign_0_cycle1_af2pred (protein)
chain: QEALKKELEKAAAKVKELAEYIEKNAEKLTAEEAEKIAEELRKLAKKLREIGEKLDAETRKEAQKAVDLAYEAAALAKSIAARKK
B21: design_603_0b98da89-d791-4423-9b2d-fd1b7292da18_2465_dldesign_0_cycle1_af2pred (protein)
chain: ASEKAKAFSEAQRLLVRAGKLAAADPKTAPVAELVQKAIFALGDNLEEGLKLAEEAAELAKKIGDEETAKLVKEAAEKIKEVI
B22: design_604_3e0b3014-b333-46f1-8adc-d7f0bf8048fa_1067_dldesign_0_cycle1_af2pred (protein)
chain: SEIEKGEALLKEDPEWAKAASDALGKIAEDPEEGEKYAKEVIEKVLKEDPEKGPLMAKAIEERSEKLKKRVEEALERAK
B23: design_604_3e0b3014-b333-46f1-8adc-d7f0bf8048fa_75_dldesign_0_cycle1_af2pred (protein)
chain: SAEAEEAEKKALLEFSEAAAELRGLATLGKNKGNAKELAEKGFKAIEEGKKALEAATKTEEKKEIATRYAKELKELKEKLEKALS
B24: design_604_3e0b3014-b333-46f1-8adc-d7f0bf8048fa_950_dldesign_0_cycle1_af2pred (protein)
chain: AEEALKKAEEYAAKGDEYAAKGEAYEKSGDKLEEAAKYYAKAASYYLLAANAYLAAGNEEKAKEAEAKAEEAAEKATEAYQKASA
B25: design_604_3e0b3014-b333-46f1-8adc-d7f0bf8048fa_818_dldesign_0_cycle1_af2pred (protein)
chain: EEVEKKSEEVKKLLEEGAKTTTIDAQLAASEAVELAEELMKKDPEKGLKVAEVVLKEAEKLLKANPGVGELTIKRAEKVIKRAKE
B26: design_604_3e0b3014-b333-46f1-8adc-d7f0bf8048fa_936_dldesign_0_cycle1_af2pred (protein)
chain: MEEAKEKAKEQIKKLKEAAEKAVKVYKEIGKEEEAKKIKEEAKKAEKEAEKLLEKDPYEGAQLAQEALAEAKAELSRAEKELKK
B27: design_603_0b98da89-d791-4423-9b2d-fd1b7292da18_2381_dldesign_0_cycle1_af2pred (protein)
chain: AAAAAEEAATAAAAALGKAVAAQVLAAADDPEKRGALVAEAQAIADKLSPAQRAAMAAAMHEAHEKIAEKKSEKAR
B28: design_604_3e0b3014-b333-46f1-8adc-d7f0bf8048fa_1013_dldesign_0_cycle1_af2pred (protein)
chain: SLEEILKEVKAENERLTARIEAAYERGLAAIAAGDLKAASAAAGEIAEARAEAALINTRYGNVAKEVEDKARELLREVRAAGKA
B29: design_603_0b98da89-d791-4423-9b2d-fd1b7292da18_2271_dldesign_0_cycle1_af2pred (protein)
chain: MTPEEKKAAEAEKIAAAADAAIKAAEKAIASGTKAEIATEAARLESVAMAAKALGTAPDIAERAEAAAEKAWQAAVEKLE
B30: design_604_3e0b3014-b333-46f1-8adc-d7f0bf8048fa_12_dldesign_0_cycle1_af2pred (protein)
chain: MNLEEAKNLLEAAKELVEEAKELLKEGKYKQALAFAKTAYEIAEKVAKEVPELAKEAEKIKKEAKEVIEEAKKAL
B31: design_604_3e0b3014-b333-46f1-8adc-d7f0bf8048fa_596_dldesign_0_cycle1_af2pred (protein)
chain: DAKKEIQELTDEAIKKIEEYAKKAKDPKNYEKAIKEAVDTVHEAQQKLAEIGKKYGPEAEKYAKEQRKKVIDAGKKYIEEAKKAQA
B32: design_604_3e0b3014-b333-46f1-8adc-d7f0bf8048fa_694_dldesign_0_cycle1_af2pred (protein)
chain: SVEEKLKEAEKVFKEVEERAKKVEAKDPEEGKKLREELAKARELAESDPSKAPEAAQQARIALTEAEWEVRKKEK
B33: design_604_3e0b3014-b333-46f1-8adc-d7f0bf8048fa_1215_dldesign_0_cycle1_af2pred (protein)
chain: SRVEELGKRLANKGKKYSLDDAADFGAEMAIMAGLTEEEAEAAFKYAAEIDPSFAEAMKKGLALYKELTA
B34: design_603_0b98da89-d791-4423-9b2d-fd1b7292da18_2259_dldesign_0_cycle1_af2pred (protein)
chain: GAAALAAGKAALKEAKDTAAKANEAMGGGLQPVFDSAMKTVEAKKGDPAAYLKAATAFKTTFSRILKLAS
B35: design_604_3e0b3014-b333-46f1-8adc-d7f0bf8048fa_145_dldesign_0_cycle1_af2pred (protein)
chain: IKQLEQLLEMAEEEAKKDPVTGIALARATINRADRLAASGTPEEAKKANEIKEKAEKVKKEAEAKLAAAEAAAKA
B36: design_604_3e0b3014-b333-46f1-8adc-d7f0bf8048fa_941_dldesign_0_cycle1_af2pred (protein)
chain: SLLDEAVALLAAANPALAPEFEKLARELQGYLDLAKDYPEIAPVMLKRATRVGEELVAVAAEAGPEVAEVATAAVEEVLAAIK
B37: design_604_3e0b3014-b333-46f1-8adc-d7f0bf8048fa_841_dldesign_0_cycle1_af2pred (protein)
chain: AELEKAIKEANALRDKALDNVGNPEEAQKYIDELKEKAKKAAELGGPEVAKEAEKMIKALEDTLEKAKKILE
B38: design_604_3e0b3014-b333-46f1-8adc-d7f0bf8048fa_1004_dldesign_0_cycle1_af2pred (protein)
chain: AAAEAARKAEVAKKSKELAKQIAENASDEEKRKALLAEMRALAEAGTPEEAAIVVEEVHKGYEEAAEKLVEERR

Target: VTCN1, Q7Z7D3
Sequence (Q7Z7D3 whole entry): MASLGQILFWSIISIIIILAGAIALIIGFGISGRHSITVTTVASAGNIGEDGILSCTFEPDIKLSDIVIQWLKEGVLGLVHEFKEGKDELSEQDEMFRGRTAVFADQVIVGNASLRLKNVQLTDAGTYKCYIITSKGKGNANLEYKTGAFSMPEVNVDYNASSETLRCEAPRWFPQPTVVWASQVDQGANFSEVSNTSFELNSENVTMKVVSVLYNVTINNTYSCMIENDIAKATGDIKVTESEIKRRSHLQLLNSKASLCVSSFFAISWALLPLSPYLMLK

| Binder | binding in a display sort |
| --- | --- |
| B1 | not found |
| B2 | not found |
| B3 | not found |
| B4 | not found |
| B5 | not found |
| B6 | not found |
| B7 | not found |
| B8 | not found |
| B9 | not found |
| B10 | not found |
| B11 | not found |
| B12 | not found |
| B13 | not found |
| B14 | not found |
| B15 | not found |
| B16 | not found |
| B17 | not found |
| B18 | not found |
| B19 | not found |

| Binder | binding in a display sort |
| --- | --- |
| B20 | not found |
| B21 | not found |
| B22 | not found |
| B23 | not found |
| B24 | not found |
| B25 | not found |
| B26 | not found |
| B27 | not found |
| B28 | not found |
| B29 | not found |
| B30 | not found |
| B31 | not found |
| B32 | not found |
| B33 | not found |
| B34 | not found |
| B35 | not found |
| B36 | not found |
| B37 | not found |
| B38 | not found |
